# Source: PubChem (National Center for Advancing Translational Sciences (NCATS))
# HT1080NT lethal: kills 2HG-producing HT-1080-NT fibrosarcoma cells | Potency, µM (series often up to 46.1 µM), for the others: at the top dose activity, negative = less viability, usual class: cytotoxic | 360,000 compounds, 1.6% hits | HT-1080-NT fibrosarcoma viability, CellTiter-Glo ATP luminescence, 48 h;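 also: NT is the 2HG producing partner of a matched IDH1 knockdown line; potency is read from the fitted curve at half-maximal effect; 0% = DMSO-treated cells and -100% = media-only wells without cells; nearly all actives have a fitted effect of over 55% in size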
#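 HT-1080-NT fibrosarcoma cells (2HG-overproducing), 750 cells/well in RPMI with 5% FBS, dosed after 2 h and incubated 48 h at 37C. CellTiter-Glo luminescence normalized to DMSO and no-cell wells; concentration-response curves fitted and classed.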
# HT1080 IDH1KD tx: kills HT-1080 cells with IDH1 knockdown; AID 686971; Potency, µM (highest dose often 46.1 µM), for the others: at the highest dose activity, negative = toxicity, usual class: cytotoxic; 360,000 compounds, 2% hits; HT-1080 IDH1 knockdown viability, ATP luminescence, 48 h;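 also: potency is read from the fitted curve at half-maximal effect; 0% = DMSO wells and -100% = cell-free medium wells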
#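 Viability of IDH1-knockdown HT-1080 fibrosarcoma cells was assessed by CellTiter-Glo after 48 h at 37 °C with titrated compound; concentration-effect curves were classified by fit quality and response size.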
# KB-V1 cytotox: kills drug-selected multidrug resistant KB-V1 cells. KB-V1 MDR cells viability, CellTiter-Glo, 72 h. Potency, µM (titrated, usually from 46.1 µM), usual class: cytotoxic. 400,000 compounds, 3.4% hits; also: potency is read from the fitted curve at half-maximal effect; nearly all actives have a fitted effect of over 60% in size
#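 KB-V1, DMEM (no phenol red) + 10% FBS; cpd pin-transferred, titration series; 72 h, 37 degrees C; CellTiter-Glo, luminescence. Data normalized, curve-fit.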
# IL1B secr inh: inhibitors of inflammasome signaling (IL-1 beta secretion); 360,000 compounds, 4.7% hits; AID 743279; activity change, % at 57.5 µM; THP-1 LPS/ATP IL-1B secretion, AlphaLISA, 16 h; active compounds read low; in the data active = activity change below about -50%; inconclusive = mostly about -30% to -49%
#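 THP-1 cells pretreated 1 hr with compounds (up to 57.5 uM final), then stimulated with LPS (250 ng/mL final) plus ATP (1.25 mM final); secreted IL-1B measured by AlphaLISA after 16 hr, decreased signal indicating inhibition.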
# KB-3-1 cytotox: kills parental KB-3-1 adenocarcinoma cells; 400,000 compounds, 1.4% hits; KB-3-1 viability, CellTiter-Glo ATP luminescence, 72 h; Potency, µM (top dose mostly 46.1 µM), hits mostly cytotoxic; also: potency is read from the fitted curve at half-maximal effect; nearly all actives have a fitted effect of over 60% in size
#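 Viability of parental KB-3-1 cells, measured by CellTiter-Glo luminescence, followed a 72 h incubation at 37 °C with pinned compounds in phenol-red-free DMEM containing 10% FBS.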
# Starred values were filed as active, the others as inactive; i = inactive; ? = inconclusive; . = no result given. An excerpt weighted towards active compounds, which were near 8.8% of everything screened. Unless noted, calls follow the shape of the dose curve; as a rule, active = well fitted curve in the direction sought with a large enough effect; inconclusive = small, poorly fitted or top-dose-only effect, or another doubt; inactive = no such curve, though single readings can be large; an effect the other way counts as inactive or inconclusive. Unless noted, % is scaled to controls: 0 for no effect and ±100 for the full control effect.
SMILES,HT1080NT lethal,HT1080 IDH1KD tx,KB-V1 cytotox,IL1B secr inh,KB-3-1 cytotox
CC(C)CCNC(=S)Nc1ccc([N+](=O)[O-])cc1,?,?,?,-71*,?
CC1=CC(C)(C)N(S(=O)(=O)c2ccc(C)cc2)c2ccccc21,6.3µM*,?,?,34,16µM*
Cc1cc(Br)ccc1OCCNCc1ccccc1,?,?,i,?,i
CCOc1ccc(NS(=O)(=O)c2ccc(C(=O)NCC(c3ccc(OC)cc3)N3CCOCC3)cc2)cc1 (stereo not drawn),-6%,-8%,i,-9,i
Cc1ccc(-c2nn(CC(=O)Nc3cccc(C(F)(F)F)c3)c(=O)c3ccccc23)cc1,.,.,i,.,i
CC(=O)NC(CC(=O)N(C)C1CCCCC1)c1ccccc1 (stereo not drawn),8%,14%,i,39,i
COCCCNC(=O)CC1C[C@H](C(=O)N2CCCCC2)[C@@]2(C)c3[nH]c4ccc(OC)cc4c3CCN2C1=O (stereo partly drawn),11%,13%,i,4,i
Cn1c(NCCc2ccncc2)nc2cc(-c3ccsc3)sc2c1=O,?,-28%,i,0,i
COc1cccc(NC(=O)Cn2c3ccc(F)cc3c3nc4n(c(=O)c32)CCCS4)c1,-26%,-20%,i,57,i
Cc1[nH]c2ccccc2c1C(=O)C(=O)NCc1nnnn1-c1ccc(F)c(F)c1,6%,5%,i,6,i
COc1cc(/C=C/C(=O)Nc2cccc(S(=O)(=O)N3CCOCC3)c2)ccc1OCC#N,-3%,?,i,-54*,i
Oc1ccc(F)c2cccnc12,?,0%,i,-70*,i
CN(C)CCCN(C(=O)c1ccc(S(=O)(=O)N2CCCCCC2)cc1)c1nc2c(F)cc(F)cc2s1,-7%,-3%,i,-86*,i
Cc1ccc(NC(=O)COC(=O)c2ccccc2Cl)cc1S(=O)(=O)N(C)C,-3%,-1%,i,2,i
NC(=O)Cc1ncc(C(F)(F)F)cc1Cl,9%,6%,i,-4,i
COc1ccc(CN2CCC(n3nccc3NC(=O)CCOc3ccccc3)CC2)cc1C,5%,-1%,?,i,i
CC(=O)N1CCn2c3c(c4cc(C)ccc42)CCCC31 (stereo not drawn),8%,10%,i,-11,i
CSc1ncccc1C(=O)NCCc1ccc(S(N)(=O)=O)cc1,20%,13%,i,-3,?
CN1CCN(C(=O)c2cc(COc3ccc(F)cc3Cl)on2)CC1c1ccccc1 (stereo not drawn),-19%,?,i,-88*,16µM*
CN(CC(=O)Nc1cccc(F)c1)C(=O)CCSc1ccc(F)cc1,?,-16%,?,-1,8.2µM*
O=C(c1ccc(F)cc1F)N1CCN(c2n[nH]c(=O)[nH]c2=O)CC1,0%,-10%,?,4,i
Cc1ccc(NS(=O)(=O)c2ccc(NC(=O)c3ccc(Br)o3)cc2)c(C)c1,?,?,18µM*,-25,21µM*
NC(Cc1ccc(C(F)(F)F)cc1)c1csc(Nc2ccc(S(N)(=O)=O)cc2)n1 (stereo not drawn),21µM*,?,i,?,i
CCOc1ccc(S(=O)(=O)N(CC(=O)NCCSc2ccccc2)c2ccccc2)cc1,.,.,i,.,i
CCN(CC)C(=O)c1cc(-c2ccc(Br)cc2)on1,25%,?,5.2µM*,-30,i
SMILES,HT1080NT lethal,HT1080 IDH1KD tx,KB-V1 cytotox,IL1B secr inh,KB-3-1 cytotox
COc1ccccc1-n1c(SCC(=O)N2CCOCC2)nc2ccccc2c1=O,11%,17%,i,-2,i
CCOC(=O)C1=CCN(S(=O)(=O)c2ccc(F)cc2)C1c1ccc(F)cc1 (stereo not drawn),-1%,-3%,i,28,i
COc1ccc(OCCN2CCC(C(=O)NC(c3ccc(Cl)cc3)c3ncccc3C)CC2)cc1 (stereo not drawn),?,21µM*,i,.,i
COc1ccc(Cl)cc1NC(=O)CN(C)CC(=O)Nc1ccccc1-c1ccccc1,-8%,?,9.2µM*,-3,i
COCCCNC(=O)CSc1nc2sc(C(=O)OC)c(C)c2c(=O)n1N,21%,12%,i,7,i
Cc1cc(C)cc(NC(=O)CSc2nnc(-c3ccccc3C)o2)c1,7%,?,12µM*,-7,i
COc1cc(OC)c(CN2CCN(c3ccc(F)cc3)CC2)cc1Br,?,?,16µM*,2,i
